In all, about 5,500 compounds went through this assay and about 2,000 (36%) were called active. Inconclusive results (about 18%) are left out. Cut-off read from the data, not from the text of the source: active = normalized growth mostly below about 0.91 (no sharp cut-off); inconclusive = no clear call, values can overlap the other calls; inactive = mostly above about 0.92. Some of the results follow.
Test: chemical genetic growth profiling, strain panel (AID 1159580);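 note: tested at 20 µM; growth read once vehicle control cultures reached saturation at 30 °C; 1 = growth at the plate median or of vehicle wells; lower values mean less growth of the strain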
Conditions: S. cerevisiae deletion strains, growth OD

Measured: normalized growth

CC(CC(C(N)=O)(c1ccccc1)c1ccccc1)N(C)C (stereo not given)
inactive: locus YAL021C, strain ccr4, hits give low values 0.952 | locus YAL026C, strain drs2, hits give low values 0.977 | locus YAL030W, strain snc1, hits give low values 0.996 | locus YBL061C, strain skt5, hits give low values 0.983 | locus YBR009C, strain hhf1, hits give low values 0.988 | locus YBR023C, strain chs3, hits give low values 0.949 | locus YBR171W, strain sec66, hits give low values 0.967 | locus YBR231C, strain swc5, hits give low values 0.994 | locus YBR279W, strain paf1, hits give low values 0.995 | locus YCL011C, strain gbp2, hits give low values 0.963 | locus YCL016C, strain dcc1, hits give low values 0.989 | locus YCL061C, strain MRC1, hits give low values 0.981 | locus YCL069W, strain vba3, hits give low values 0.976 | locus YCR088W, strain abp1, hits give low values 0.973 | locus YDL005C, strain med2, hits give low values 0.989 | locus YDL040C, strain nat1, hits give low values 0.996 | locus YDR001C, strain nth1, hits give low values 0.974 | locus YDR069C, strain doa4, hits give low values 0.973 | locus YDR137W, strain rgp1, hits give low values 0.968 | locus YDR159W, strain sac3, hits give low values 0.981 | locus YDR195W, strain ref2 0.981 | locus YDR297W, strain sur2, hits give low values 0.983 | locus YDR334W, strain swr1, hits give low values 0.942 | locus YDR335W, strain msn5, hits give low values 0.978 | locus YDR392W, strain spt3, hits give low values 0.958 | locus YEL003W, strain gim4, hits give low values 0.982 | locus YEL037C, strain rad23, hits give low values 0.939 | locus YEL061C, strain CIN8 (second series), hits give low values 0.982 | locus YER015W, strain faa2, hits give low values 1.01 | locus YER016W, strain bim1, hits give low values 0.982 | locus YER111C, strain swi4, hits give low values 0.994 | locus YER155C, strain BEM2 (second series), hits give low values 0.985 | locus YFR010W, strain ubp6, hits give low values 0.964 | locus YGL167C, strain pmr1, hits give low values 0.988 | locus YGL173C, strain kem1, hits give low values 0.975 | locus YGL227W, strain vid30, hits give low values 0.989 | locus YGL240W, strain doc1, hits give low values 0.981 | locus YGL253W, strain hxk2, hits give low values 0.937 | locus YHR013C, strain ard1, hits give low values 0.951 | locus YHR027C, strain rpn1, hits give low values 0.978 | locus YHR030C, strain SLT2, hits give low values 1.02 | locus YHR079C, strain IRE1, hits give low values 1.02 | locus YHR142W, strain chs7, hits give low values 0.957 | locus YJL092W, strain hpr5, hits give low values 0.969 | locus YJL095W, strain BCK1 (second series), hits give low values 0.983 | locus YJL095W, strain BCK1, hits give low values 0.992 | locus YJL115W, strain asf1, hits give low values 0.962 | locus YJL129C, strain trk1, hits give low values 0.952 | locus YJL154C, strain vps35, hits give low values 0.984 | locus YJL164C, strain tpk1, hits give low values 0.974 | locus YJL166W, strain qcr8, hits give low values 0.987 | locus YJL187C, strain SWE1, hits give low values 0.984 | locus YJR066W, strain TOR1, hits give low values 0.969 | locus YKL160W, strain elf1, hits give low values 0.978 | locus YKR026C, strain gcn3, hits give low values 0.979 | locus YKR091W, strain srl3, hits give low values 0.987 | locus YLL001W, strain dnm1, hits give low values 0.994 | locus YLL026W, hits give low values 0.986 | locus YLL041C, strain sdh2, hits give low values 0.979 | locus YLR027C, strain aat2, hits give low values 0.989 | locus YLR113W, strain HOG1, hits give low values 0.999 | locus YLR221C, strain rsa3, hits give low values 0.979 | locus YLR258W, strain gsy2, hits give low values 0.978 | locus YLR262C, strain YPT6 (second series), hits give low values 0.977 | locus YLR320W, strain mms22, hits give low values 0.992 | locus YLR342W, strain FKS1, hits give low values 0.986 | locus YLR357W, strain rsc2, hits give low values 0.992 | locus YLR370C, strain arc18, hits give low values 0.984 | locus YLR384C, strain iki3, hits give low values 0.994 | locus YML120C, strain ndi1, hits give low values 0.97 | locus YMR058W, strain fet3, hits give low values 0.967 | locus YMR125W, strain sto1, hits give low values 0.995 | locus YMR129W, hits give low values 0.972 | locus YMR205C, strain PFK2, hits give low values 0.965 | locus YMR231W, strain pep5, hits give low values 0.983 | locus YNL071W, strain lat1, hits give low values 0.979 | locus YNL183C, strain NPR1, hits give low values 0.973 | locus YNL209W, strain ssb2, hits give low values 0.983 | locus YNL248C, strain rpa49, hits give low values 0.941 | locus YNL322C, strain KRE1 (second series), hits give low values 0.983 | locus YNR049C, strain mso1, hits give low values 0.976 | locus YOR001W, strain rrp6, hits give low values 0.959 | locus YOR070C, strain gyp1, hits give low values 0.99 | locus YOR080W, strain dia2, hits give low values 0.971 | locus YOR083W, strain WHI5, hits give low values 0.973 | locus YOR106W, strain vam3, hits give low values 0.982 | locus YOR231W, strain MKK1, hits give low values 1.04 | locus YOR265W, strain rbl2, hits give low values 0.991 | locus YOR270C, strain vph1, hits give low values 0.954 | locus YOR290C, strain snf2, hits give low values 0.988 | locus YPL051W, strain arl3, hits give low values 0.996 | locus YPL078C, strain atp4, hits give low values 0.94 | locus YPL106C, strain sse1, hits give low values 0.968 | locus YPL240C, strain hsp82, hits give low values 0.967 | locus YPL256C, strain CLN2, hits give low values 1.03

Reference: PubChem BioAssay AID1159580 (chemical genetic matrix, 2015)
